Screens: PubChem, several laboratories
This is a sample that favours compounds with a hit; in the whole collection about 1.3% have one here.
TcdB inh: TcdB glycohydrolase inhibitors, primary screen, biochemical, single point, plate reader; TcdB glycohydrolase enzymatic assay; Toxin B (Clostridioides difficile), P18177; inhibition, % at 9.99 µM; 350,000 compounds, 0.24% hits; in the data active = inhibition above about 10%
DUSP3 inh: VHR1 phosphatase inhibitors, primary screen, biochemical, absorbance, uHTS | AID 1654, 2009 | recombinant VHR phosphatase, pNPP absorbance | inhibition, % at 13.3 µM | Dual specificity protein phosphatase 3 (Homo sapiens), P51452 | 290,000 compounds, 0.52% hits; in the data active = inhibition above about 50%
SARS 3CLpro inh: SARS-CoV 3CLpro protease inhibitors, primary screen, biochemical, quenched FRET; Replicase polyprotein 1ab (Severe acute respiratory syndrome coronavirus), P0C6X7; recombinant SARS-CoV 3CLpro, quenched FRET peptide cleavage; inhibition, % at 6 µM; 290,000 compounds, 0.14% hits; AID 1706, 2009; in the data active = inhibition above about 12%
PriA SSB inh: inhibitors of Klebsiella pneumoniae PriA binding to SSB C-terminal tail, primary screen, biochemical, AlphaScreen | AlphaScreen SSBct-PriA binding, biotinylated peptide | PriA–SSB C-terminal tail interaction (Klebsiella pneumoniae) | 430,000 compounds, 0.6% hits | inhibition, % at 33 µM; in the data active = inhibition mostly above about 37%, no sharp cut-off; inactive = mostly below about 20%;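 also: plate controls were negative control peptide for no effect and reference peptide for full effect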
CCHFV vOTU inh: CCHFV vOTU protease inhibitors, primary screen, biochemical, Pep-AMC substrate, fluorescence; 370,000 compounds, 0.55% hits; AID 651958, 2012; Crimean-Congo hemorrhagic fever virus L polyprotein viral ovarian tumor (vOTU) protease …; inhibition, % at 11.5 µM; in the data active = inhibition above about 30%; also: 0% = vehicle wells with enzyme and 100% = no enzyme wells
BH1578 lux ind: inducers of Vibrio cholerae quorum light production without autoinducers, primary screen, BH1578 luxS cqsA deficient, single point. 350,000 compounds, 0.16% hits. V. cholerae BH1578 lux reporter, luminescence, 6 h. activation, % at 18.7 µM. AID 588436, 2011; in the data active = activation mostly above about 9.7%, no sharp cut-off
* = called active by the depositor; ! = a repeat was not active.

How did O=C(c1n[nH]c2c1CCCC2)N1CCC(n2c(=O)[nH]c3ccccc3c2=O)CC1 do in these assays?
PriA SSB inh: -19.0

How did O=C(c1ccc2c(c1)OCO2)N1Cc2cncnc2C1 do in these assays?
PriA SSB inh: -13.0

How did CC[n+]1c(C)sc2c3ccsc3ccc21 do in these assays?
TcdB inh: 0.2; DUSP3 inh: 51.3*; SARS 3CLpro inh: 4.5; PriA SSB inh: -5.2; CCHFV vOTU inh: -2.6; BH1578 lux ind: inactive

How did COc1ccc(C(=O)N2CCCC(c3nnc(Cc4ccc(F)cc4)o3)C2)cc1 (stereo not drawn) do in these assays?
PriA SSB inh: -4.0

How did Cc1ccc2[nH]c(C(=O)NN=Cc3ccccc3O)c(C)c2c1 do in these assays?
PriA SSB inh: -3.2

Results for CC(C)[C@H](NC(=O)N1CCn2c1nc1ccccc12)C(=O)NCc1ccc(F)cc1 ?
TcdB inh: 0.1; DUSP3 inh: 11.4; SARS 3CLpro inh: -0.8; PriA SSB inh: 7.5; CCHFV vOTU inh: 2.7; BH1578 lux ind: -0.3

Results for c1ccc(C2Nc3ccccc3-c3nc4ccccc4n32)cc1 (stereo not drawn) ?
DUSP3 inh: -5.8; SARS 3CLpro inh: -5.2; PriA SSB inh: -8.8; CCHFV vOTU inh: -200.4; BH1578 lux ind: 6.7

Results for O=C(Nc1nc(-c2cc(Cl)sc2Cl)cs1)c1ccc(Br)s1 ?
DUSP3 inh: 13.3; SARS 3CLpro inh: 0.7; PriA SSB inh: 43.6*!; CCHFV vOTU inh: -9.4; BH1578 lux ind: -5.3

What do the screens show for `CCCCN(C(=O)Cn1nnc2ccccc21)C(C(=O)NCCOC)c1cccs1` (stereo not drawn)?
DUSP3 inh: 33.2; SARS 3CLpro inh: 1.7; PriA SSB inh: -1.3; CCHFV vOTU inh: -7.4; BH1578 lux ind: 2.6

Results for CCCCCOc1ccc(NC(=O)CSc2cccc3cccnc23)cc1 ?
TcdB inh: -0.7; DUSP3 inh: 2.3; SARS 3CLpro inh: 2.5; PriA SSB inh: 78.8*; CCHFV vOTU inh: 4.7; BH1578 lux ind: -0.2

How did CN(O)/C=c1/ccc2c(n1)C(=O)C=CC=2 do in these assays?
DUSP3 inh: 13.3; SARS 3CLpro inh: 3.2; CCHFV vOTU inh: 17.1; BH1578 lux ind: 0.3

How did O=C(Cn1c(=O)oc2ccccc21)N1CCN(c2ccc(N3CCOCC3)nn2)CC1 do in these assays?
TcdB inh: 0.1; DUSP3 inh: 54.5*; SARS 3CLpro inh: -1.6; PriA SSB inh: -16.1; CCHFV vOTU inh: -31.8; BH1578 lux ind: -0.3

Results for O=C(O)c1ccccc1Nc1ccccc1C(=O)O ?
TcdB inh: 3.0; DUSP3 inh: 43.7; SARS 3CLpro inh: 0.6; PriA SSB inh: -0.5; CCHFV vOTU inh: 16.1; BH1578 lux ind: -0.2

How did O=C(Cc1ccc(F)cc1)NC[C@H]1CCCN1c1ccccc1 do in these assays?
PriA SSB inh: 11.0

Results for O=[N+]([O-])c1ccc(-[n+]2nc(-c3ccccc3)nn2-c2ccc(I)cc2)cc1 ?
PriA SSB inh: 155.0*

What do the screens show for `CNC(=O)c1sc(N2N=C3/C(=C/c4ccccc4)CCCC3C2c2ccccc2)nc1C` (stereo not drawn)?
TcdB inh: 1.2; DUSP3 inh: 3.2; SARS 3CLpro inh: 2.8; PriA SSB inh: -42.4; BH1578 lux ind: 12.5*

Results for Oc1ccccc1-c1ccn[nH]1 ?
TcdB inh: 0.6; PriA SSB inh: 9.2; CCHFV vOTU inh: -16.4; BH1578 lux ind: 0.0

What do the screens show for `O=S(=O)(Nc1cc(F)ccc1F)c1cccc2nsnc12`?
TcdB inh: 1.8; DUSP3 inh: 30.3; SARS 3CLpro inh: 3.8; PriA SSB inh: -14.6; CCHFV vOTU inh: 3.0; BH1578 lux ind: -0.2

How did Cc1cccc(OCCCCn2c(C(C)NC(=O)c3ccco3)nc3ccccc32)c1C (stereo not drawn) do in these assays?
PriA SSB inh: -3.0

What do the screens show for `CN(O)C=c1ccc2c(n1)C(=O)C=CC=2`?
PriA SSB inh: 95.5*

What do the screens show for `O=C1CC(C(F)(F)F)=NN1c1ccccc1`?
PriA SSB inh: 35.0*
